A short description of test [1]: Cell Viability - BJ (AID 421; calls by dose curve;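 note: potency is the fitted concentration of half-maximal effect; cells exposed to compound for 40 hours at 37 °C before readout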). The note with it: BJ fibroblast viability, qHTS. In outline: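 Quantitative HTS: ATP depletion in BJ cells after 40 hr compound exposure in complete culture medium, detected with CellTiter-Glo; AC50 from standard Hill fits.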
On the technique in general: Quantitative high-throughput screening tests each substance at several concentrations.

Test [2] is described as follows: Cell Viability - HepG2 (AID 433; calls by dose curve;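 note: potency is the fitted concentration of half-maximal effect; potency for ATP loss meaning cytotoxicity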). Conditions: qHTS. In short, it runs like this: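 HepG2 cells, 1500 per well, treated 40 hr at 37 °C in complete medium; viability from intracellular ATP by CellTiter-Glo luminescence. Normalized to DMSO and 100 uM tamoxifen; AC50 from Hill fit of qHTS concentration-response.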
Test [3] in a line: Cell Viability - Renal Proximal Tubule (AID 545). Note: nearly all actives have a fitted effect of over 40% in size. Conditions: renal proximal tubule cells viability, primary cells of rat origin; activity change, negative = cytotoxicity: at 91.7 µM (top of the series). In outline: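 Rat renal proximal tubule primary cells, 1000/well, exposed to compounds for 40 hr at 37 °C in complete medium; cellular ATP read by CellTiter-Glo luminescence. AC50 from concentration-response fitted with standard Hill equation.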

A short description of test [4]: Cellular Toxicity (caspase-3) Jurkat (AID 655).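 Note: cells exposed to compound for 16 h at 37 °C before reading.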 The note with it: Jurkat caspase-3 activation, luminescence; caspase-3 activation: at 92.2 µM (top of the series), DMSO = 0%, tamoxifen = 100%. In outline:
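Jurkat cells (5000/well) in complete medium exposed 16 h at 37 C; caspase-3/7 activity read by Caspase-Glo luminescence after 20 min at room temperature. Normalized to DMSO and 100 uM tamoxifen; AC50 from Hill fits.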

The nature of test [5]: MultiTox-Fluor Cytotoxicity Assay - LYMP1-001 - Dead Cells (AID 946).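 Note: 0% = DMSO and 100% = tetraoctylammonium bromide.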 Conditions: LYMP1-001 lymphoblastoid cells, dead-cell protease fluorescence; series mostly up to 92.2 µM. In outline:
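In this qHTS, 15 uM tetraoctylammonium bromide defined 100% and DMSO defined basal activity. Lymphoblastoid cells (LYMP1-001, 2500 per well) received compound for 16 hr at 37 C before a fluorogenic dead-cell substrate readout at 485/520 nm.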

Test [6] in a line: Cell Viability - LYMP1-002 - Assay at 16 hr (AID 948).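 Note: 0% = DMSO alone and full effect = 92 µM tetraoctylammonium bromide.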 Conditions: LYMP1-002 lymphoblastoid cell viability; series mostly up to 92.2 µM. In outline: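 LYMP1-002 human lymphoblastoid cells, 2500/well, were treated with compounds for 16 hr at 37 C in complete medium. Viability was read as intracellular ATP by CellTiter-Glo luminescence, and AC50 was derived from a Hill fit to concentration-response data.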

A short description of test [7]: MultiTox-Fluor Cytotoxicity Assay - LYMP1-002 - Live Cells (AID 955).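 Note: cells exposed to compound for 16 hours; % is set by controls: 0 for no effect and ±100 for the full control effect.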 Conditions: LYMP1-002 lymphoblastoid live-cell protease fluorescence viability; series mostly up to 46.1 µM. In short, it runs like this: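 After 16 h compound exposure at 37 C, live LYMP1-002 lymphoblastoid cells (2500/well) were quantified by cleavage of cell-permeant GF-AFC substrate, read at 405/510 nm after 60 min. Concentration-response fitted with Hill equation for AC50.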

Test [8] can be described thus: MultiTox-Fluor Cytotoxicity Assay - LYMP1-003 - Dead Cells (AID 961).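 Note: 0% = DMSO and 100% = tetraoctylammonium bromide; nearly all actives have a fitted effect of over 70% in size.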 The note with it: LYMP1-003 lymphoblastoid cells, dead-cell protease fluorescence; series mostly up to 92.2 µM. In outline:
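Acute toxicity is scored as increased dead-cell protease activity in human lymphoblastoid LYMP1-003 cells after 16 h compound exposure in complete culture medium. Activity is normalized to DMSO basal and 15 uM tetraoctylammonium bromide as full response.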

The nature of test [9]: Cell Viability - LYMP2-004 (AID 966).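 Note: plate controls were DMSO only for no effect and tetraoctylammonium bromide control for full effect; nearly all actives have a fitted effect of over 65% in size.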 Conditions: LYMP2-004 lymphoblastoid cell viability, qHTS; series mostly up to 92.2 µM. In short, it runs like this:
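AC50 values come from Hill modelling of concentration-dependent loss of intracellular ATP, measured by CellTiter-Glo luminescence. Human LYMP2-004 lymphoblastoid cells (2500/well) were exposed to compound for 24 h at 37 C.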

Test [10] can be described thus: Cell Viability - LYMP2-011 (AID 969).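 Note: 0% = DMSO only and full inhibition = 92 µM tetraoctylammonium bromide; nearly all actives have a fitted effect of over 60% in size.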 Conditions: LYMP2-011 lymphoblastoid cells viability; series mostly up to 92.2 µM. In outline: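 Cytotoxicity qHTS with ATP content as read-out: lymphoblastoid cells (2500/well) exposed to compound for 24 h at 37 C, then luciferase luminescence measured. Concentration-response data fitted with the standard Hill equation to give AC50.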

Test [11] can be described thus: Cell Viability - LYMP2-017 (AID 972). Note: % is set by controls: 0 for no effect and ±100 for the full control effect; nearly all actives have a fitted effect of over 55% in size. Conditions: LYMP2-017 lymphoblastoid cell viability; series mostly up to 92.2 µM. In outline: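 CellTiter-Glo luminescence (cellular ATP, 30 min RT) measured cytotoxicity after 24 hr compound treatment at 37 C. Cells were a human lymphoblastoid line, LYMP2-017, plated at 2500/well and incubated 5 hr first; concentration-response fitted with Hill equation for AC50.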

Test [12] can be described thus: Cell Viability - LYMP2-007 (AID 979).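 Note: cells exposed to compound for 24 h before reading; 0% = DMSO only and the negative end = 92 µM tetraoctylammonium bromide; nearly all actives have a fitted effect of over 60% in size.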 Conditions: LYMP2-007 lymphoblastoid cell viability; series mostly up to 92.2 µM. In short, it runs like this:
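AC50 values come from Hill-equation fits of luminescent intracellular ATP (CellTiter-Glo, 30 min, room temperature) following 24 h compound exposure at 37 C. Cells: LYMP2-007 lymphoblastoid line, 2500 per well, in complete culture medium.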

The nature of test [13]: Cell Viability - LYMP2-014 (AID 983).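 Note: plate controls were DMSO only for no effect and 92 µM tetraoctylammonium bromide for full effect; nearly all actives have a fitted effect of over 50% in size.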 The note with it: LYMP2-014 lymphoblastoid cells, viability qHTS; series mostly up to 92.2 µM. In short, it runs like this: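 Intracellular ATP loss, read by luciferase luminescence, measures acute cytotoxicity after 24 h compound exposure of lymphoblastoid LYMP2-014 cells (2500/well, 37 C). Concentration-response data fitted to the Hill equation for AC50.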

Test [14] is described as follows: Cell Viability - LYMP2-016 (AID 984). Note: % is set by controls: 0 for no effect and ±100 for the full control effect; nearly all actives have a fitted effect of over 55% in size. The note with it: LYMP2-016 lymphoblastoid cell viability, qHTS; series mostly up to 92.2 µM. In outline:
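Human lymphoblastoid LYMP2-016 cells, 2500 per well, treated with compounds for 24 h at 37 C. Viability read as intracellular ATP by CellTiter-Glo luminescence after 30 min at room temperature; AC50 from Hill fits of concentration-response.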

Test [15] is described as follows: Cell Viability - LYMP2-018 (AID 985).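 Note: plate controls were DMSO only for no effect and tetraoctylammonium bromide at 92 µM for full effect; nearly all actives have a fitted effect of over 50% in size.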 The note with it: LYMP2-018 lymphoblastoid cells, viability (qHTS); series mostly up to 92.2 µM. In short, it runs like this:
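Viability read as CellTiter-Glo luminescence (cellular ATP) after 24 hr compound exposure at 37 C of 2500 LYMP2-018 lymphoblastoid cells/well, pre-plated 5 hr. Hill-equation modelling gave AC50.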

Test [16] is described as follows: Cell Viability - LYMP2-020 (AID 986).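 Note: plate controls were DMSO only for no effect and tetraoctylammonium bromide at 92 µM for full effect; nearly all actives have a fitted effect of over 55% in size.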 The note with it: series mostly up to 92.2 µM. In short, it runs like this:
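Cytotoxicity in qHTS format: luminescent ATP readout from CellTiter-Glo after 24 h compound exposure at 37 C in complete medium. LYMP2-020 lymphoblastoid cells were seeded at 2500/well; concentration-response data fitted to the Hill equation for AC50.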

Test [17] in a line: Cell Viability - LYMP2-022 (AID 987).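 Note: 0% = DMSO alone and full effect = tetraoctylammonium bromide at 92 µM; nearly all actives have a fitted effect of over 55% in size.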 The note with it: LYMP2-022 lymphoblastoid cell viability; series mostly up to 92.2 µM. In short, it runs like this:
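Cytotoxicity read as decreased cellular ATP (CellTiter-Glo luminescence, 30 min room temperature) after 24 hours compound exposure of 2500 lymphoblastoid LYMP2-022 cells/well at 37 C. Concentration-response data fitted with standard Hill equation for AC50.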

Test [18] can be described thus: Cell Viability - LYMP1-002 - Assay at 24 hr (AID 993). Note: % is set by controls: 0 for no effect and ±100 for the full control effect. The note with it: LYMP1-002 lymphoblastoid cells viability; series mostly up to 92.2 µM. In short, it runs like this:
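qHTS cytotoxicity at 24 h: CellTiter-Glo ATP luminescence in lymphoblastoid line LYMP1-002 incubated with compound at 37 °C. Concentration-response modeled with the Hill equation for AC50; tetraoctylammonium bromide served as positive control.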

The nature of test [19]: qHTS assay for environmental chemicals that activate the Aryl hydrocarbon Receptor (AhR) signaling pathway (AID 651777). Note: % of control where 0% means no effect; nearly all actives have a fitted effect of over 15% in size. The note with it: 1A2-DRE human hepatoma cells, luciferase, 24 h; activation: hits give high values. In outline:
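Concentration–response screening used 1,200 1A2-DRE cells per well, 24 hr compound exposure (37 C, 5% CO2), and One-Glo luminescence as the AhR-driven CYP1A2 reporter signal.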

For test [20], the target named is Nuclear receptor subfamily 1 group I member 2 (Rattus norvegicus) (UniProt Q9R1A7). Briefly: qHTS assay for small molecule activators of the rat pregnane X receptor (rPXR) signaling pathway (AID 651751; call rule not given here; note: 0% is about no effect). Conditions: rPXR reporter cells, luciferase (One-Glo), 24 h.

Several values for one entry are separate records, joined by “and”; a condition that tells them apart may be missing. Equal values may be shown once. Unmarked numbers belong to inactive results. Records with an inconclusive call do not appear. Activity calls are given as the source filed them. Unless noted, calls come from the whole dose curve; as a rule, active = well fitted curve in the direction sought with a large enough effect; inconclusive = small, poorly fitted or top-dose-only effect, or another doubt; inactive = no such curve, though single readings can be large; an effect the other way counts as inactive or inconclusive.

Nuclear receptor subfamily 1 group I member 2 (Rattus norvegicus), sequence (Q9R1A7 whole entry, looked up): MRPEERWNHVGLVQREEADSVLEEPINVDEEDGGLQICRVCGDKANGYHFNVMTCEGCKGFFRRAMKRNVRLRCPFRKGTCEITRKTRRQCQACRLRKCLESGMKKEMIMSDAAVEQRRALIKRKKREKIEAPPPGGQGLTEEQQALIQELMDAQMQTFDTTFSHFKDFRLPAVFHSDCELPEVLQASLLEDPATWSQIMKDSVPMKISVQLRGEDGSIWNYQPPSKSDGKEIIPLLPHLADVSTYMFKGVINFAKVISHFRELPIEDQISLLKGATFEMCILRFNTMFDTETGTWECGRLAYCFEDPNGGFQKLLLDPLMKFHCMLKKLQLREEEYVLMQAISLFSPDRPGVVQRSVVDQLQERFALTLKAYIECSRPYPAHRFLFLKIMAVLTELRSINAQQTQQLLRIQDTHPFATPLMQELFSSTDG

With `OCC(CBr)(CBr)CBr`, the Potency in test [1] and in test [2] was greater than 92 µM throughout. In addition, the Potency result in test [3], in [4], in test [5], in test [6], in test [8] and in test [9] was “inactive” each time. In addition, the Potency result in test [10], in test [11], in test [12], in test [13], in [14] and in [15] was “inactive” each time. The Potency result in test [16], in [17] and in test [18] was “inactive” throughout. In addition, the outcome in test [7] was inactive. In addition, the activation in test [19] is 7.86%. In addition, in test [20], the max response is 6.71%.

As for `CCCCC(CC)COC(=O)COc1ccc(Cl)cc1Cl` (stereo not given), the Potency in test [1] and in [2] was greater than 92 µM throughout. Moreover, the Potency result in test [3], in [4], in test [5], in test [6], in [8] and in test [9] was “inactive” in each case. The Potency entry in [10], in test [11], in test [12], in test [13], in test [14] and in test [15] was “inactive” each time. Moreover, the Potency entry in test [16], in test [17] and in test [18] was “inactive” each time. Besides, in [7], the molecule was called inactive. Moreover, in test [19], the activation is 0.535% and 1.47%. Besides, the max response in [20] was -0.582% and 1.82%.

In the case of `COc1ccc(C)cc1N`, the Potency in test [1] and in [2] was greater than 92 µM throughout. Also, the Potency result in test [3], in [4], in test [5], in test [6], in test [8] and in test [9] was “inactive” throughout. Further, the Potency entry in test [10], in test [11], in test [12], in test [13], in [14] and in [15] was “inactive” throughout. In addition, the Potency result in [16], in test [17] and in test [18] was “inactive” in each case. For the same molecule, in [7], the outcome was inactive. The activation in [19] was 3.33%. Further, the max response in [20] is 8.96%.

For `Oc1c(Cl)cc(Cl)c(Cl)c1Cl`, the Potency in [1] and in [2] was greater than 92 µM in each case. In addition, the Potency result in test [3], in test [5], in test [6], in [8], in [9] and in [10] was “inactive” each time. The Potency entry in test [11], in [12], in test [13], in test [14], in [15] and in [16] was “inactive” each time. For the same molecule, the Potency entry in test [17] and in test [18] was “inactive” each time. Also, the caspase-3 activation in [4] was 91.2% (active). The molecule was classed as inactive in [7]. Also, in [19], the activation is -0.427%. In addition, the max response in test [20] is -11.7% and -1.19%.

For the molecule `CN(C)c1ccc(Cc2ccc(N(C)C)cc2)cc1`, the Potency in test [1] and in [2] was greater than 92 µM in each case. Moreover, the Potency result in test [3], in test [4], in test [5], in [6], in test [8] and in test [9] was “inactive” each time. For the same molecule, the Potency result in test [10], in [11], in test [12], in test [13], in [14] and in test [15] was “inactive” in each case. The Potency entry in [16], in test [17] and in test [18] was “inactive” throughout. For the same molecule, the result in test [7] was inactive. Further, the activation in test [19] is 8.36% and 2.98%. Moreover, the max response in test [20] was 1.5% and 4.81%.

Regarding `C/C(Cl)=C/CCl`, the Potency in test [1] and in test [2] was greater than 92 µM in each case. The Potency entry in test [3], in test [4], in test [5], in test [6], in [8] and in test [9] was “inactive” each time. Further, the Potency entry in test [10], in test [11], in [12], in [13], in test [14] and in test [15] was “inactive” each time. The Potency result in test [16], in [17] and in test [18] was “inactive” in each case. Also, the result in [7] was inactive. Further, the activation in test [19] is 0.708%. The max response in [20] is -2.47%.

These data come from PubChem BioAssay (NCATS).
